SMILES strings stand for the structures. Screen size: about 2,400 compounds; about 750 (31%) were called active. This is one part of the list. Values without a mark were called inactive.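 How the source made its calls: active means median signal gain over dofetilide-blocked control wells reaching their mean plus 3 SD, so readout 1 at least 0; inactive means the rest.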

In the experiment the target is Voltage-gated inwardly rectifying potassium channel KCNH2 (Homo sapiens) (UniProt Q12809). Put plainly: hERG protection against dofetilide inhibition, confirmation, cell-based, thallium flux, duplicate retest, dofetilide IC70 (AID 1835). The note with it: hERG cell line, FluxOR thallium flux, dofetilide-blocked; at 10 µM; active compounds read high. Background: Block of hERG is tested as a sign of cardiac risk.
Sequence of Voltage-gated inwardly rectifying potassium channel KCNH2 (Homo sapiens) (Q12809 whole entry, looked up): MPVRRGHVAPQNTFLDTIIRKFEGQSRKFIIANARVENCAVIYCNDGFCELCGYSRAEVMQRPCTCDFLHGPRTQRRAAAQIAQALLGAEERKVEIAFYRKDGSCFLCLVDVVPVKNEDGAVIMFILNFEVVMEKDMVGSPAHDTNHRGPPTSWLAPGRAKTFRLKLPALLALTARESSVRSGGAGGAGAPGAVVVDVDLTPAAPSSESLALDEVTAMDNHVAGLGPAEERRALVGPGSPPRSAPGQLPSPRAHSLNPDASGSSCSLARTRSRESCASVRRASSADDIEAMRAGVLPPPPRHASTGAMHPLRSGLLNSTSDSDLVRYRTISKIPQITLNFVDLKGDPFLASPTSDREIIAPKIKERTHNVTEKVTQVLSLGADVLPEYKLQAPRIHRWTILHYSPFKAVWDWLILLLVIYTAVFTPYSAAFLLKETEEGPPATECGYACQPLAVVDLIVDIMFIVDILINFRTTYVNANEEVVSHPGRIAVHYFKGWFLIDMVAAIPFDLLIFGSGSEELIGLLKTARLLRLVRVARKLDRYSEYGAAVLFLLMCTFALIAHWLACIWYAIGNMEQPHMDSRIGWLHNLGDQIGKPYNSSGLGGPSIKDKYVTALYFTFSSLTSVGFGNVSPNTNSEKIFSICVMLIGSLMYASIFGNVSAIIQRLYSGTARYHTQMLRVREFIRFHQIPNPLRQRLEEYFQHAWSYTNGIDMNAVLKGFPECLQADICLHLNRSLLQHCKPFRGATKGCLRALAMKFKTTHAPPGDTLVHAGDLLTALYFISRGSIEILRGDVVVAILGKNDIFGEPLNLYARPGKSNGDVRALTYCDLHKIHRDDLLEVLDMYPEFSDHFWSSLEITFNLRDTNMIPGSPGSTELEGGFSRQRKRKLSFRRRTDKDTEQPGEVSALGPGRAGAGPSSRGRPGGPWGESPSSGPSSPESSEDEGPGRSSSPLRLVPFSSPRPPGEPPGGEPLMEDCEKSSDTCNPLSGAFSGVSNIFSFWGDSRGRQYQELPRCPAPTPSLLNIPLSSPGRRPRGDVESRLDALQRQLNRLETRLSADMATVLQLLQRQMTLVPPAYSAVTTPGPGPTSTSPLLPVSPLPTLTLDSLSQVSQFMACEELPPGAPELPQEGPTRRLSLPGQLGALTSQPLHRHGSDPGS
As to `CCCCCCc1c(O)nc(SCC(=O)O)[nH]c1=O`, the activity increase over dofetilide control, less the hit threshold was -16%.

For `O=C(Nc1cc(Cl)ccc1O)C1CC(c2ccccc2Cl)=NO1` (stereo unspecified), the activity increase over dofetilide control, less the hit threshold is -1%.

`CCC(C)c1ccccc1NC(=O)c1[nH]c(C)c(C(C)=O)c1C` (stereo unspecified): the activity increase over dofetilide control, less the hit threshold is -12%.

In the case of `O=C(NCc1cccnc1)c1ccc(NS(=O)(=O)c2ccc(F)cc2)cc1`, the activity increase over dofetilide control, less the hit threshold was -9%.

Regarding `CCOC(=O)c1cnn(-c2nc(SC)nc3sc4c(c23)CCCC4)c1N`, the activity increase over dofetilide control, less the hit threshold was -1%.

For `CC(O)C(NS(=O)(=O)c1ccc(Cl)cc1)C(=O)OCc1cc([N+](=O)[O-])cc2c1OCOC2` (stereo unspecified), the activity increase over dofetilide control, less the hit threshold was -12%.

Consider `CC(NC(=O)CCCn1cc([N+](=O)[O-])cn1)c1ccccc1` (stereo unspecified), for which the activity increase over dofetilide control, less the hit threshold is -14%.

As to `O=C(O)COc1ccccc1/C=C1\SC(=S)N(NC(=O)c2ccccc2O)C1=O`, the activity increase over dofetilide control, less the hit threshold was -11%.

For `CCOC(=O)NC(=S)Nc1ccc(C(C)(C)C)cc1`, the activity increase over dofetilide control, less the hit threshold is 3% (active).

For the compound `Cc1nn(-c2ccc(Cl)cc2)c2sc(C(=O)c3c(N)n(C)c(=O)n(C)c3=O)cc12`, the activity increase over dofetilide control, less the hit threshold is 67% (active).

Consider `Cc1nn(-c2ccc(Cl)nn2)c(=O)c2ccccc12`, for which the activity increase over dofetilide control, less the hit threshold is -12%.

As for `COCCNC(=O)C(c1ccncc1)N(C(=O)Cn1nnc2ccccc21)c1ccc(OC)cc1` (stereo unspecified), the activity increase over dofetilide control, less the hit threshold is -9%.

As to `Oc1c(N=NC(=S)Nc2ccccc2F)c2ccccc2n1Cc1ccc(F)cc1`, the activity increase over dofetilide control, less the hit threshold is 32% (active).

For the compound `COc1cc2c(cc1OC)CN(C(=O)c1ccc3nc[nH]c3c1)CC2`, the activity increase over dofetilide control, less the hit threshold was -2%.

As to `CCCCN(C(=O)CC1CCCC1)c1c(N)n(CC(C)C)c(=O)[nH]c1=O`, the activity increase over dofetilide control, less the hit threshold is -4%.

Consider `CCOc1ccc2nc(/N=C/c3c(C)[nH]n(-c4ccc(C)cc4)c3=O)sc2c1`, for which the activity increase over dofetilide control, less the hit threshold was 38% (active).

As for `COc1cccc(NC(=O)CSCc2n[nH]c(=O)[nH]2)c1`, the activity increase over dofetilide control, less the hit threshold was -20%.

As for `CCOC(=O)NC(=S)Nc1ccc(C(C)(C)C)cc1Br`, the activity increase over dofetilide control, less the hit threshold was 23% (active).

For `Cc1ccc(CNS(=O)(=O)c2ccc(C(F)(F)F)cc2)n1C`, the activity increase over dofetilide control, less the hit threshold was -18%.

Consider `COC(=O)C1CN(C(=O)COc2ccc(C)c(C)c2)c2ccccc2O1` (stereo unspecified), for which the activity increase over dofetilide control, less the hit threshold was -11%.

For the compound `O=c1c2[nH]c3ccccc3c2nc2n1CCCS2`, the activity increase over dofetilide control, less the hit threshold was 3% (active).

In the case of `S=C(N/N=C/c1cccc2ccccc12)Nc1cccc(Cl)c1`, the activity increase over dofetilide control, less the hit threshold was -8%.

With `O=C(Nc1ccc(N2CCOCC2)cc1)c1ccc(S(=O)(=O)N2CCCCC2)cc1`, the activity increase over dofetilide control, less the hit threshold is -10%.

As for `C/C(=N\NC(=O)c1ccc(NS(=O)(=O)c2cccs2)cc1)c1ccc2c(c1)OCO2`, the activity increase over dofetilide control, less the hit threshold is -17%.

As to `COc1ccccc1C(=O)NNC(=O)C(=O)NCc1ccccc1`, the activity increase over dofetilide control, less the hit threshold is 16% (active).

Regarding `CC(C)(C)NC(=O)C(=O)NNC(=O)c1ccc(C(C)(C)C)cc1`, the activity increase over dofetilide control, less the hit threshold was 38% (active).

Regarding `Cc1cccc(C(=O)NC(=S)N(C)C2CCCCC2)c1`, the activity increase over dofetilide control, less the hit threshold was 21% (active).

Regarding `COc1cc(OC)cc(C(=O)NC(=S)N(Cc2ccccc2)C(C)C)c1`, the activity increase over dofetilide control, less the hit threshold is 30% (active).

Regarding `Cc1cc(NC(=O)CSc2nc(C3CC3)nc3sc(C)c(C)c23)no1`, the activity increase over dofetilide control, less the hit threshold was 26% (active).

For the compound `CC(C)C(NC(=O)c1ccccc1)C(=O)N/N=C\c1ccco1` (stereo unspecified), the activity increase over dofetilide control, less the hit threshold is -17%.

Consider `O=C1NC(=S)S/C1=C\c1ccc2ccccc2c1`, for which the activity increase over dofetilide control, less the hit threshold is 28% (active).

Turning to `C=CCN(CC=C)C(=S)NC(=O)Cc1cccc2ccccc12`, the activity increase over dofetilide control, less the hit threshold was 17% (active).

In the case of `COc1ccc(-c2c(C#N)c(SCC(=O)c3cc4ccccc4oc3=O)nc(C)c2C(=O)Nc2ccccc2)cc1`, the activity increase over dofetilide control, less the hit threshold is -13%.

Consider `C=C(C)CNC(=S)Nc1nc2c(cc1C(=O)OCC)CCCC2`, for which the activity increase over dofetilide control, less the hit threshold is -4%.

In the case of `CN(C)/C=C1/C(=O)N(c2ccc([N+](=O)[O-])cc2)N=C1c1ccccc1`, the activity increase over dofetilide control, less the hit threshold is 2% (active).

`CCOC(=O)c1[nH]c(=O)[nH]c1COC(=O)c1cc2ccccc2o1`: the activity increase over dofetilide control, less the hit threshold is -2%.

`Cc1ccc(OCC(=O)NC(=S)Nc2ccc(Br)cn2)cc1`: the activity increase over dofetilide control, less the hit threshold is 13% (active).

Consider `O=C(Nc1ccc(Cl)cc1Cl)c1n[nH]c(Cn2cncn2)n1`, for which the activity increase over dofetilide control, less the hit threshold was -1%.

For `COc1ccc(OC)c(NC(=O)C(=O)NNC(=O)c2cccs2)c1`, the activity increase over dofetilide control, less the hit threshold was 8% (active).

Regarding `CCCn1c(SCC(=O)Nc2nc(-c3ccc(OC)cc3)cs2)nc2c1c(=O)n(C)c(=O)n2C`, the activity increase over dofetilide control, less the hit threshold was -8%.

As for `CNC(=S)Nc1sc2c(c1C(=O)OC)CCC2`, the activity increase over dofetilide control, less the hit threshold was 17% (active).

Take `CC(=O)Nc1ccc(NC(=O)CSc2ncc(C(=O)Nc3ccc(Cl)cc3)c(=O)n2C)cc1`: the activity increase over dofetilide control, less the hit threshold is -4%.

Consider `O=C(CC(=O)c1ccccc1O)c1cccc(F)c1`, for which the activity increase over dofetilide control, less the hit threshold was -6%.

On to `COc1ccc(S(=O)(=O)c2snnc2C)cc1`, for which the activity increase over dofetilide control, less the hit threshold was -2%.

In the case of `Cc1ccc(O)c(Sc2cc(C)ccc2O)c1`, the activity increase over dofetilide control, less the hit threshold is -34%.

As for `Cc1ccc(OC(=O)c2sc3ncn(C)c(=O)c3c2C)cc1`, the activity increase over dofetilide control, less the hit threshold is -18%.

Consider `CCC(C)NC(=O)c1c(-c2cc(Cl)c(OC)c(Cl)c2)noc1C` (stereo unspecified), for which the activity increase over dofetilide control, less the hit threshold is -16%.

On to `O=C1CC(c2ccccc2)c2cccc(F)c21` (stereo unspecified), for which the activity increase over dofetilide control, less the hit threshold is -22%.

Turning to `Oc1c(Cl)cc(Cl)cc1/C=N/c1ncn[nH]1`, the activity increase over dofetilide control, less the hit threshold was 15% (active).

In the case of `CCN(CC(=O)NCc1ccc(Cl)cc1)C(=O)CCOc1ccc(C)cc1`, the activity increase over dofetilide control, less the hit threshold is -14%.

Take `COCCN(C(=O)CSc1nnc(C)n1Cc1ccccc1)c1c(N)n(CC(C)C)c(=O)[nH]c1=O`: the activity increase over dofetilide control, less the hit threshold is 1% (active).

Values taken from PubChem BioAssay AID1835 (Johns Hopkins Ion Channel Center, 2009).
